Assay results from PubChem BioAssay (NCATS).
Records with an inconclusive call do not appear. Activity calls are given as the source filed them. Calls come from the whole dose curve; as a rule, active = well fitted curve in the direction sought with a large enough effect; inconclusive = small, poorly fitted or top-dose-only effect, or another doubt; inactive = no such curve, though single readings can be large; an effect the other way counts as inactive or inconclusive.

What was measured:
[1] = Quantitative High-Throughput drug screen in 47 multiple myeloma cell lines against the NCATS MIPE library collection: INA6_PLB cell viability assay (AID 1918965; note: nearly all actives have a fitted effect of over 55% in size; note: potency is the fitted concentration of half-maximal effect)
Procedure, shortened: (§1)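 Viability readout: CellTiter-Glo luminescence following 5 min room-temperature incubation with reagent. Prior exposure: 48 h, 37C, humidified 5% CO2, 500 cells per well.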

[2] = Quantitative High-Throughput drug screen in 47 multiple myeloma cell lines against the NCATS MIPE library collection: H1112_PLB cell viability assay (AID 1918967; note: nearly all actives have a fitted effect of over 30% in size; note: potency is the fitted concentration of half-maximal effect)
Procedure, shortened: (§2)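 qHTS of the MIPE 4.0 collection: 500 myeloma cells/well, 48 h drug exposure at 37C in 5% CO2, then CellTiter-Glo for 5 min at room temperature before luminescence reading.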

[3] = Quantitative High-Throughput drug screen in 47 multiple myeloma cell lines against the NCATS MIPE library collection: Karpas25_ECACC cell viability assay (AID 1918968; note: nearly all actives have a fitted effect of over 35% in size; note: potency is the fitted concentration of half-maximal effect)
Procedure, shortened: as §2

[4] = Quantitative High-Throughput drug screen in 47 multiple myeloma cell lines against the NCATS MIPE library collection: KMS12PE_JCRB cell viability assay (AID 1918972); note: nearly all actives have a fitted effect of over 30% in size; note: potency is the fitted concentration of half-maximal effect
Procedure, shortened: as §1

[5] = Quantitative High-Throughput drug screen in 47 multiple myeloma cell lines against the NCATS MIPE library collection: KMS26_JCRB cell viability assay (AID 1918975); note: nearly all actives have a fitted effect of over 45% in size; note: potency is the fitted concentration of half-maximal effect
Procedure, shortened: (§3)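 Myeloma cells (500 per well) were exposed to MIPE 4.0 compounds by pin transfer and incubated 48 hours at 37C, 5% CO2. Viability was read as ATP by CellTiter-Glo luminescence, normalised to DMSO (100%) and media-only (0%) wells.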

[6] = Quantitative High-Throughput drug screen in 47 multiple myeloma cell lines against the NCATS MIPE library collection: MM1S_ATCC cell viability assay (AID 1918980); note: nearly all actives have a fitted effect of over 45% in size; note: potency is the fitted concentration of half-maximal effect
Procedure, shortened: (§4)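 Cells were exposed to library compounds for 48 hours, after which ATP was measured by CellTiter-Glo. Signal was taken as median relative luminescence units.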

[7] = Quantitative High-Throughput drug screen in 47 multiple myeloma cell lines against the NCATS MIPE library collection: KMS28PE_JCRB cell viability assay (AID 1918983); note: nearly all actives have a fitted effect of over 35% in size; note: potency is the fitted concentration of half-maximal effect
Procedure, shortened: as §4

[8] = Quantitative High-Throughput drug screen in 47 multiple myeloma cell lines against the NCATS MIPE library collection: L363_DSMZ cell viability assay (AID 1918984); details: L363 myeloma viability, CellTiter-Glo ATP luminescence, 48 h; viability (% of control): at 45.8 µM (top of the series); note: nearly all actives have a fitted effect of over 40% in size; note: potency is the fitted concentration of half-maximal effect
Procedure, shortened: as §4

[9] = Quantitative High-Throughput drug screen in 47 multiple myeloma cell lines against the NCATS MIPE library collection: KMS34_JCRB cell viability assay (AID 1918985); note: nearly all actives have a fitted effect of over 40% in size
Procedure, shortened: as §4

[10] = Quantitative High-Throughput drug screen in 47 multiple myeloma cell lines against the NCATS MIPE library collection: MMM1_PLB cell viability assay (AID 1918976); note: potency is the fitted concentration of half-maximal effect; nearly all actives have a fitted effect of over 35% in size
Procedure, shortened: as §4

[11] = Quantitative High-Throughput drug screen in 47 multiple myeloma cell lines against the NCATS MIPE library collection: MOLP8_DSMZ cell viability assay (AID 1918977); note: nearly all actives have a fitted effect of over 45% in size; note: potency is the fitted concentration of half-maximal effect
Procedure, shortened: as §4

[12] = Quantitative High-Throughput drug screen in 47 multiple myeloma cell lines against the NCATS MIPE library collection: NCIH929_DSMZ cell viability assay (AID 1918978); note: nearly all actives have a fitted effect of over 35% in size; note: potency is the fitted concentration of half-maximal effect
Procedure, shortened: as §4

[13] = Quantitative High-Throughput drug screen in 47 multiple myeloma cell lines against the NCATS MIPE library collection: OCIMY1_PLB cell viability assay (AID 1918979); note: nearly all actives have a fitted effect of over 35% in size
Procedure, shortened: as §4

[14] = Quantitative High-Throughput drug screen in 47 multiple myeloma cell lines against the NCATS MIPE library collection: LP1_DSMZ cell viability assay (AID 1918982); note: nearly all actives have a fitted effect of over 35% in size; note: potency is the fitted concentration of half-maximal effect
Procedure, shortened: as §4

[15] = Quantitative High-Throughput drug screen in 47 multiple myeloma cell lines against the NCATS MIPE library collection: KMS21BM_JCRB cell viability assay (AID 1918974); details: ATP luminescence, 48 h; viability: at 45.8 µM (top of the series); note: potency is the fitted concentration of half-maximal effect
Procedure, shortened: as §2

[16] = Quantitative High-Throughput drug screen in 47 multiple myeloma cell lines against the NCATS MIPE library collection: MM1R_ATCC cell viability assay (AID 1918981); note: nearly all actives have a fitted effect of over 35% in size; note: potency is the fitted concentration of half-maximal effect
Procedure, shortened: as §4

[17] = Quantitative High-Throughput drug screen in 47 multiple myeloma cell lines against the NCATS MIPE library collection: KMS12BM_JCRB cell viability assay (AID 1918971); note: nearly all actives have a fitted effect of over 35% in size; note: potency is the fitted concentration of half-maximal effect
Procedure, shortened: as §3

[18] = Quantitative High-Throughput drug screen in 47 multiple myeloma cell lines against the NCATS MIPE library collection: KMS27_JCRB cell viability assay (AID 1918970); details: KMS27 myeloma cells, CellTiter-Glo ATP viability, 48 h; viability (% of DMSO): at 45.8 µM (top of the series); note: nearly all actives have a fitted effect of over 30% in size; note: potency is the fitted concentration of half-maximal effect
Procedure, shortened: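 Myeloma cells (500 per well) were exposed to MIPE 4.0 compounds for 48 h at 37 °C, 5% CO2; viability was read as ATP luminescence with CellTiter-Glo, normalized to DMSO-only (100%) and media-only (0%) wells.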

[19] = Quantitative High-Throughput drug screen in 47 multiple myeloma cell lines against the NCATS MIPE library collection: KMS20_JCRB cell viability assay (AID 1918973); note: nearly all actives have a fitted effect of over 45% in size
Procedure, shortened: as §2

Measured: Potency

O=C(O)c1nc(=O)[nH]c(=O)[nH]1
inactive: [1] | [2] | [3] | [4] | [5] | [6] | [8] | [9]
active: [7] 11.5 µM

COc1ccc(-c2cc3nccn3c(Nc3ncccc3C(N)=O)n2)cc1OC
inactive: [13]
active: [1] 0.187 µM | [2] 5.9 µM | [3] 1.48 µM | [5] 10.5 µM | [10] 10.5 µM | [11] 3.72 µM | [12] 0.935 µM | [6] 14.8 µM | [14] 3.32 µM | [7] 5.9 µM

CCN1C[C@H](C)n2c(c(O)c3c(=O)n(Cc4ccc(F)c(Cl)c4)nc(C(=O)NC)c32)C1=O
active: [10] 2.64 µM | [16] 3.32 µM
not listed: [11] | [12] | [14] | [17] | [18] | [19]
inactive: all other assays above

NC(N)=Nc1nc(CSCCC(N)=NS(N)(=O)=O)cs1
active: [1] 11.8 µM | [2] 16.6 µM | [3] 11.8 µM | [12] 8.33 µM | [6] 9.35 µM | [16] 23.5 µM
inactive: [17] | [4] | [14] | [7] | [9]

CCC[C@H](N[C@@H](C)C(=O)N1[C@@H]2CCCC[C@H]2C[C@H]1C(=O)O)C(=O)OCC
inactive: [1] | [2] | [3] | [15] | [11] | [7] | [9]
active: [18] 14.8 µM

O=C1C(CCC(O)c2ccc(F)cc2)C(c2ccc(O)cc2)N1c1ccc(F)cc1 (configuration not stated)
active: [4] 20.9 µM
not listed: [6] | [10] | [12] | [15] | [18] | [19]
inactive: all other assays above

O=[N+]([O-])c1ccc(Nc2ccccc2-c2ccccc2)c2nonc12
inactive: [13] | [9]
active: [1] 26.4 µM | [2] 18.7 µM | [3] 18.7 µM | [18] 20.9 µM | [8] 16.6 µM

CCOC(=O)[C@H]1O[C@H]1C(=O)N[C@@H](CC(C)C)C(=O)NCCC(C)C
inactive: [1] | [2] | [18] | [19] | [11] | [13] | [16] | [14]
active: [17] 10.5 µM

C=C1c2cccc(O)c2C(O)=C2C(=O)[C@@]3(O)C(O)=C(C(N)=O)C(=O)[C@@H](N(C)C)[C@@H]3[C@@H](O)[C@H]12
active: [1] 13.2 µM | [2] 11.8 µM | [3] 14.8 µM | [5] 4.69 µM | [16] 20.9 µM | [14] 23.5 µM
inactive: [12] | [13] | [8]

CC(=O)O[C@]1(C(C)=O)CC[C@H]2[C@@H]3C=C(Cl)C4=CC(=O)[C@@H]5C[C@H]5[C@]4(C)[C@@H]3CC[C@@]21C
active: [1] 14.8 µM | [2] 9.35 µM | [3] 9.35 µM | [18] 18.7 µM | [12] 9.35 µM | [6] 7.43 µM

CNC1[C@H](O)C(O[C@@H]2C(O)C(O[C@H]3O[C@H]([C@@H](C)NC)CC[C@H]3N)[C@@H](N)C[C@H]2N)OC[C@]1(C)O (some centres not stated)
not listed: [6] | [7] | [8] | [10] | [15] | [18] | [19]
inactive: all other assays above

CNC(=O)[C@H](CC1=CN=C2C=CCC=C12)NC(=O)[C@@H](CC(=O)NO)CC(C)C
active: [1] 33.2 µM | [2] 14.8 µM | [3] 6.62 µM | [4] 0.105 µM | [15] 105 nM | [12] 23.5 µM | [6] 3.32 µM | [8] 0.059 µM
inactive: [17] | [5] | [13] | [14]

COc1ccc(CCN(C)CCCOc2ccc(S(=O)(=O)c3[nH]c4ccccc4c3C(C)C)cc2)cc1OC
inactive: [18] | [8]
active: [1] 16.6 µM | [2] 18.7 µM | [17] 23.5 µM | [6] 20.9 µM | [7] 16.6 µM

Cc1nc(C(=O)NCC(=O)O)c(O)c2ccc(Oc3ccccc3)cc12
inactive: [1] | [2] | [3] | [5] | [12] | [13] | [16] | [14] | [7] | [8]
active: [10] 0.0053 µM

COc1cc2c(cc1OC)CC(=O)N(CCCN(C)C[C@H]1Cc3cc(OC)c(OC)cc31)CC2
active: [2] 3.72 µM | [3] 4.69 µM | [4] 20.9 µM | [10] 7.43 µM | [12] 0.332 µM | [6] 16.6 µM | [16] 11.8 µM
inactive: [1] | [7]
